# AmpC nodet inh: AmpC beta-lactamase inhibition, detergent-free assay | Potency, µM (top dose mostly 28.7 µM), for inactives: at the highest dose activity change, negative = inhibition | 71,000 tested, 1.8% active | AmpC nitrocefin hydrolysis, absorbance 480 nm, no detergent | P00811; further: % of control where 0% means no effect
# Target sequence (P00811 whole entry, looked up): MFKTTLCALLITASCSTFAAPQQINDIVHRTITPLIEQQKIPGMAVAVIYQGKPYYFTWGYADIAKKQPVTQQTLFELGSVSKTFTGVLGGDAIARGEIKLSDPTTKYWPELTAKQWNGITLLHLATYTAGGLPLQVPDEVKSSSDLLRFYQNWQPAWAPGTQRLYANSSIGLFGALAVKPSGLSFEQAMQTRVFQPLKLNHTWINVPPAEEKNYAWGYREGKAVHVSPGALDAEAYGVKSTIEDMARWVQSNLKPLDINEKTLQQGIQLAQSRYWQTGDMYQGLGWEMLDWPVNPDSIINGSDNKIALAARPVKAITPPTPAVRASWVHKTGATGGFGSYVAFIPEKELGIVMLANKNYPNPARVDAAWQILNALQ
#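 Enzyme, pH 7.0 phosphate. Compound titrations were pre-incubated with AmpC for 15 min at room temperature before nitrocefin (stock 800 uM) addition; product formation was recorded at 480 nm every 20 s for 4 min.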
# AmpC inh det: blocks E. coli AmpC beta-lactamase in presence of detergent. P00811. 71,000 tested, 0.09% active. purified AmpC, nitrocefin hydrolysis with detergent. Potency, µM (top dose mostly 28.7 µM), for inactives: top-dose activity change, negative = inhibition; active means well fitted curve in the direction sought with a large enough effect; inconclusive means small, poorly fitted or top-dose-only effect; further: on the % scale 0 is the no-effect control and ±100 the full control effect
#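 E. coli AmpC (5.3 nM) in 20 mM phosphate pH 7.0 with 0.01% Triton X-100, preincubated 15 min RT with compound; nitrocefin (2 uL of 800 uM stock) hydrolysis followed by 480 nm absorbance every 20 s over 4 min.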
# LT uptake inh: inhibitors of anthrax lethal toxin internalization; Cells, anthrax lethal toxin internalization, FRET ratio (460/530); 70,000 tested, 0.67% active; Potency, µM (titrated, usually from 40 µM), without a hit: at the highest dose activity change, negative = inhibition, actives largely listed as inhibitors; further: on the % scale 0 is the no-effect control and ±100 the full control effect; nearly all actives have a fitted effect of over 50% in size
# SmPrx2 inh: Schistosoma mansoni Prx2 inhibition. S. mansoni Prx2 activity coupled to TGR/GSH (TGR is thioredoxin glutathione reductase), NADPH fluorescence loss, qHTS. Potency, µM. 65,000 tested, 0.07% active. AID 448
#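 qHTS, coupled TGR/Prx2 format; 15 min compound preincubation at RT; reaction started with H2O2 (2.5 mM aliquot); kinetic NADPH fluorescence decrease, ex 365/em 450 nm.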
# * marks the source's active call; other numbers are inactive results; ? = inconclusive; · = no result shown; ! = not confirmed by another sample; [ ] = another dose, or the depositor's remark. Shown are actives, neighbours in structure and some others; about 2.6% of the full set was active somewhere. Unless noted, the call rests on the fitted dose curve. Potency means the concentration at half of the fitted maximal effect.
SMILES,AmpC nodet inh,AmpC inh det,LT uptake inh,SmPrx2 inh
CC(C)N(Cc1nc(-c2ccccc2)no1)C(=O)COc1ccccc1,3.98µM*[single pt active],13.9%,?,>57
COc1cccc(C2CC(c3c(Cl)cccc3Cl)n3nc(N)nc3N2)c1 (stereo not given),3.98µM*[single pt active],13.0%,3.5%,>57
O=C(N/N=C1/C[C@@H](O)[C@@H](O)[C@@H]2[C@@H]3C(=O)N(c4cccc(Oc5ccccc5)c4)C(=O)[C@H]3CC[C@@H]12)OCc1ccccc1,·,·,-0.4%[1.6 µM],·
NC(=O)CI,12.6µM*,-11.6%,0.5%,?
Cc1cc[c]([Sb]2[O][C@H]([C@H](O)[C@H](O)C(=O)O)[C@@H](CO)[O]2)cc1,-4.7%[5.75 µM],-1.4%[5.75 µM],-2.0%[8 µM],>57
C=C1Cn2c(nnc2-c2ccc(Cl)cc2)S1,3.98µM*[single pt active],11.5%,1.3%,>57
CC1=C(C(=O)NC2CCCCC2C)C2(CCC(C)CC2)OC1=O (stereo not given),23.6%,2.5%,-16.6%,>57
CCN1CCCC1CNC(=O)C1CCN(Cc2nc(-c3cccc(Br)c3)oc2C)CC1 (stereo not given),49.6%,-4.0%,6.31µM*,>57
Cn1c(=O)c(-c2ccc(F)c(F)c2)nc2cncnc21,3.8%,0.2%,?,>57
CCOc1ccccc1-n1nnnc1SCC(=O)Nc1cc(C)on1,-12.8%,-7.6%,-1.8%,>57
CCOc1ccccc1-n1nnnc1SCC(=O)Nc1cc2oc3ccccc3c2cc1OC,6.31µM*,-3.2%,?,>57
O=C1CSC2(CCN(CCCN3c4ccccc4Sc4ccc(Cl)cc43)CC2)N1,69.2%[5.75 µM],-4.8%[5.75 µM],7.0%[8 µM],>57
Cn1nc(-c2ccc(Cl)cc2)c2cc(C(=O)N3CCCC3)sc21,42.5%,11.2%,?,>57
Brc1ccc(-c2nnc3sc(CNCc4ccc5c(c4)OCO5)cn23)cc1,3.98µM*[single pt active],7.7%,-10.2%,>57
CO[C@@H]([CH2][Hg])CN1C(=O)c2ccccc2S1(=O)=O.Cn1c(=O)c2nc[nH]c2n(C)c1=O,-15.2%[5.75 µM],-2.7%[5.75 µM],?,1.29*
Cc1ccc(N2C(=O)c3ccc(C(=O)NCCN4CCOCC4)cc3C2=O)cc1,52.9%,-2.4%,-21.2%,>57
ClC1=C(Cl)C(Cl)(Cl)C(Cl)=C1Cl,-4.8%,10.5%,·,·
CC(C)N(Cc1nc(-c2ccccc2)no1)C(=O)CSc1ccccc1,37.9%,-1.5%,-28.0%,>57
CC[n+]1cc(-c2ccccc2)nc(N2CCOCC2)n1,15.8µM*[single pt active],-10.3%,19.4%,>57
CC(NC(=O)c1noc2c1CCCCC2)c1ccccc1 (stereo not given),3.98µM*[single pt active],10.6%,9.0%,>57
O=C1c2ccccc2S(=O)(=O)N1CC(O)COc1ccc(Br)cc1 (stereo not given),13.1%,6.3%,-25.1%,·
Cc1oc(C(C)(C)C)cc1C(=O)Nc1ccc2c(c1)OCCO2,15.9%,-2.0%,?,>57
O=C(CSc1nnc(-c2ccccc2O)o1)Oc1ccc(OCc2ccccc2)cc1,12.6µM*[single pt active],-7.3%,-13.2%,>57
COCCn1c(=O)c(-c2cccs2)nc2cnc(N(C)C)nc21,20.8%,-0.1%,?,>57
COc1ccc2c(c1)Cc1cc(N=[N+]([O-])c3ccc4c(c3)Cc3cc(OC)ccc3-4)ccc1-2,0.0%[5.75 µM],-5.4%[5.75 µM],-0.1%[8 µM],>57
SMILES,AmpC nodet inh,AmpC inh det,LT uptake inh,SmPrx2 inh
O=c1cc(O)cc(/C=C\c2ccc(O)c(O)c2)o1,6.31µM*,-3.2%,-0.9%,>57
O=C(O)[C@H](Cc1cc(I)c(O)c(I)c1)C1CCCCC1,-14.5%[5.75 µM],-5.4%[5.75 µM],-1.1%[8 µM],>57
Nc1nc(N)c2nn(-c3ccc(C(=O)O)cc3)nc2n1,5.2%[5.75 µM],-3.2%[5.75 µM],-2.4%[8 µM],>57
CCOCC(=O)O,2.7%,9.2%,-1.5%,·
COC1C(O)COC1/C=C/c1ccccc1 (stereo not given),·,·,3.0%[8 µM],·
CN(C)C(=O)c1ccc(-c2ccc3ncnc(Nc4ccccc4)c3c2)cc1,3.1%,10.5%,?,>57
COc1ccc(Cl)cc1NC(=O)CSc1ncnc2c1oc1ccccc12,12.6µM*[single pt active],-2.6%,?,>57
CC(=O)N[C@H](c1ccccc1)[C@@]1(C)C[C@@H]1[C@@H](C)C(=O)Nc1ccc2ccccc2c1,89.6%,1.0%,?,>57
CC1CCC(C(C)C)C(OC(=O)COC(=O)c2ccc(=O)[nH]c2)C1 (stereo not given),54.0%,-7.8%,12.6µM*,>57
Cc1cc(-n2c(SCC(=O)NCc3cccs3)nc3n[nH]c(C)c3c2=N)ccc1Cl,41.9%,-2.9%,10µM*,>57
N[C@@H](Cc1cc(O)c(O)cc1O)C(=O)O,5.01µM*,-25.7%,-8.7%,>57
c1csc(Cn2c(-c3cccs3)nc3ccccc32)c1,-6.3%,-2.7%,-1.3%,>57
CN1CC[C@@]2(CCN3CCc4c(oc5ccccc45)[C@@H]3C2)N(C)C1=O,49.5%,-0.3%,9.2%,>11.4
CC[C@H]1C2=C3C(CC[C@H]4C(OCc5ccc(F)cc5C(F)(F)F)OC[C@](C)([C@@H]34)N(C(=O)OC(C)(C)C)C2)C2COC(=O)OCC21 (stereo not given in full),122.0%,-1.7%,?,>57
N#Cc1ccc(NC(=O)Nc2ccc(Cl)cc2)cc1,?,13.2%,3.98µM*,>57
CCCCCc1cc(O)cc(O)c1,-7.8%,9.6%,?,·
N=C(N)SCCc1ccc(OCc2ccc([N+](=O)[O-])cc2)cc1,15.8µM*,-6.9%,-19.4%,>57
O=C(N1CCOCC1)N1CCN(c2ccccc2F)CC1,3.98µM*[single pt active],11.8%,-8.8%,>57
Cc1cc(CNC(=O)[C@H](C)[C@H]2C[C@]2(C)[C@H](NC(=O)OCc2ccccc2)c2ccccc2)nn1C,140.4%,-0.1%,?,>57
C[N+]1(C)CCO[C@@](O)(c2ccc(-c3ccc([C@]4(O)C[N+](C)(C)CCO4)cc3)cc2)C1,-6.1%,-5.2%,0.2%,>57
O=C(CSCc1ccco1)c1ccc(Cl)s1,10µM*,12.4%,-7.7%,>57
CN(C)c1ccnc(SCc2ccccc2Cl)c1C#N,-1.5%,-2.8%,7.94µM*,>57
Cc1nc2ccc(S(=O)(=O)NC(C(=O)NCc3cccs3)C(C)C)cc2s1 (stereo not given),3.98µM*[single pt active],10.7%,-13.1%,>57
CCCC[C@@H]1C[C@H]1C(NC(=O)c1ccccc1)c1ccc(C(F)(F)F)cc1 (stereo not given in full),?,21.9%,?,>57
COc1ccc(C2CC(c3cccc(OC)c3)n3nc(N)nc3N2)cc1 (stereo not given),3.98µM*[single pt active],8.9%,-5.0%,>57
COc1cccc(NC(=O)n2nc(N)cc2-c2ccc(Cl)cc2)c1,3.98µM*[single pt active],9.7%,?,>57
Cc1n[nH]c(C)c1S(=O)(=O)N1CCCC(C(=O)NC2CCCc3ccccc32)C1 (stereo not given),3.98µM*[single pt active],11.2%,-10.3%,>57
COCCNc1nc(-c2ccccc2Cl)nc2ccccc12,4.2%,10.4%,1.9%,>57
